Screening results deposited in PubChem BioAssay by National Center for Advancing Translational Sciences (NCATS).
KB-3-1 tox = qHTS assay for MDR1-selective chemotherapeutics: Primary screen using the parental adenocarcinoma cell KB-3-1; Potency, µM (series often up to 46.1 µM), usual class: cytotoxic; actives 1.4% (n = 400,000); KB-3-1 viability, CellTiter-Glo ATP luminescence, 72 h; AID 1347075, 2019; further: nearly all actives have a fitted effect of over 60% in size
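Using CellTiter-Glo luminescence, growth of non-resistant KB-3-1 adenocarcinoma cells is assessed 72 h after pin-tool compound addition at 37 °C. Normalized responses across the concentration series yield fitted curves.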
HT1080 IDH1KD tx = qHTS for induction of synthetic lethality in tumor cells producing 2HG: qHTS for the HT-1080-IDH1KD cell line. actives 2% (n = 360,000). Potency, µM (doses to about 46.1 µM), hits mostly cytotoxic. HT-1080 IDH1 knockdown viability, ATP luminescence, 48 h. AID 686971, 2013
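Using the IDH1-knockdown HT-1080 line run in the same batch and compound series as the NT line, viability after 48 h at 37 °C was determined by CellTiter-Glo luminescence and expressed as % activity.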
MCF10A rerep = A quantitative high throughput screen for small molecules that induce DNA re-replication in MCF 10a normal breast cells | Potency, µM (doses to about 46.1 µM), actives largely listed as activators | AID 624296, 2012 | actives 2.9% (n = 350,000) | MCF 10A DNA re-replication, Hoechst nuclear intensity, 48 h; further: nearly all actives have a fitted effect of over 50% in size
HT1080NT lethal = qHTS for induction of synthetic lethality in tumor cells producing 2HG: qHTS for the HT-1080-NT fibrosarcoma cell line | Potency, µM (highest dose often 46.1 µM), usual class: cytotoxic | HT-1080-NT fibrosarcoma viability, CellTiter-Glo ATP luminescence, 48 h | actives 1.6% (n = 360,000);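 further: NT is the 2HG producing partner of a matched IDH1 knockdown line; nearly all actives have a fitted effect of over 55% in size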
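Viability of the 2HG-overproducing fibrosarcoma line after 48 hours of compound exposure at 37 degrees C was determined by luminescence with CellTiter-Glo, and concentration-effect curves were then fitted and categorized.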
SW480 rerep = A quantitative high throughput screen for small molecules that induce DNA re-replication in SW480 colon adenocarcinoma cells; Potency, µM (series often up to 46.1 µM), actives largely listed as activators; SW480 DNA re-replication, Hoechst DNA content imaging, 48 h; actives 1.8% (n = 340,000); further: nearly all actives have a fitted effect of over 55% in size
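250 cells/well; 23 nL cpd via pin tool; 48 hr, 37 C, 5% CO2; Hoechst 40 min; imager read of total nuclear intensity, ex 405/em 500-530 nm.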
KB-V1 MDR tox = qHTS assay for MDR1-selective chemotherapeutics: Primary screen using the drug-selected MDR subline cells KB-V1 | KB-V1 MDR cells viability, CellTiter-Glo, 72 h | Potency, µM (series often up to 46.1 µM), most hits filed as cytotoxic | actives 3.4% (n = 400,000); further: nearly all actives have a fitted effect of over 60% in size
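KB-V1 MDR subline cells in DMEM (phenol-red free, 10% FBS) exposed to compounds in qHTS concentration series for 72 h at 37 degrees C. Viability read by CellTiter-Glo luminescence; concentration-effect curves fitted after normalization and correction.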
Numbers stand for hits; n = inactive; u = inconclusive; x = not tested or not shown; ! = repeats disagree. An excerpt weighted towards active compounds, which were near 7.9% of everything screened. The call rests on the fitted dose curve; in most records, active means well fitted curve in the direction sought with a large enough effect; inconclusive means small, poorly fitted or top-dose-only effect, or another doubt; inactive means no such curve, though single readings can be large; an effect the other way counts as inactive or inconclusive.

SMILES	KB-3-1 tox	HT1080 IDH1KD tx	MCF10A rerep	HT1080NT lethal	SW480 rerep	KB-V1 MDR tox
CN(C)S(=O)(=O)c1ccc(C(=O)/C=C/c2cccnc2)cc1	n	n	16.4µM	n	20.6µM	u
Cc1ccccn1	x	x	n	x	n	x
O=C(NCc1ccco1)c1noc2c1CCCC2	n	u	n	u	u	n
Fc1ccc(F)c(C2=NNC(=Nc3ccccc3F)SC2)c1	u	u	21µM	u	u	u
CC(C(=O)Nc1ccccc1F)N1CCN(S(=O)(=O)c2ccc(C(F)(F)F)cc2)CC1 (stereo unspecified)	n	n	n	n	n	n
Cc1ccccc1OCC(O)CN1CCN(CCN2C(=O)c3cccc4cccc(c34)C2=O)CC1 (stereo unspecified)	u	n	n	n	n	u
CC(C)Cc1ccc(C(C)CC2=CCC(CN(C)C)C2=O)cc1 (stereo unspecified)	u	u	6.5µM	u	u	u
CCCCN1CCN=C1Nc1ccccc1	n	n	n	n	n	n
CC(C)(O)C#Cc1cccc(-c2nc(C(=O)NCCCN3CCOCC3)cc3c2[C@H](CCO)N(S(=O)C(C)(C)C)C3)c1 (stereo partly specified)	n	n	x	n	x	n
CC1CCCCN1C(=O)CSc1nc2ccsc2c(=O)n1Cc1ccccn1 (stereo unspecified)	n	n	n	n	n	18µM
Cc1ccc(C(NC(=O)C2CCN(CCOc3ccc(Cl)cc3)CC2)c2ccccn2)cc1 (stereo unspecified)	n	u	x	u	x	n
Cc1cc(Nc2ccc3c(c2)OCCO3)c2cc(Cl)ccc2n1	n	n	n	n	n	14.6µM
Cn1ncc(N=Cc2ccccc2)c1C(=O)Nc1cccc(Cl)c1	u	n	18µM	n	u	u
CCN(CC(=O)NCc1cccs1)C(=O)c1cccc(S(=O)(=O)N(CC)c2ccccc2)c1	n	n	n	n	n	n
CC(C)CC(NC(=O)OCc1ccccc1)C(=O)NC(Cc1ccccc1)C(=O)CCl (stereo unspecified)	u	u	7.31µM	u	6.51µM	u
C=CCCC(=O)N1C[C@H]2CON(C)[C@H]2C[C@H]1c1ccc(N2CCCCC2)cc1	n	n	x	n	x	n
Cn1c(NCC2CCCCC2)nc2cc(-c3ccsc3)sc2c1=O	18.4µM	n	x	n	x	n
O=C(O)CC/C(=N\Nc1ccc(S(=O)(=O)N2CCCC2)cc1[N+](=O)[O-])c1cccs1	n	33µM	n	u	n	u
COc1ccc2cc(C#N)c(SCC(=O)N3CC(=O)Nc4ccccc43)nc2c1	7.31µM	n	20.6µM	n	u	n
COc1ccc(CCNC(=O)C(=O)NCC2OCCN2S(=O)(=O)c2ccccc2)cc1 (stereo unspecified)	n	n	n	n	n	u
c1ccc(OCCN2CCN(C(c3ccccc3)c3ccccc3)CC2)cc1	n	n	u	n	0.65µM	n
COC(=O)c1ccc(-n2c(C)cc(C(=O)CSc3cccc[n+]3[O-])c2C)cc1	n	n	1.3µM	n	n	u
CC(OC(=O)CCOc1ccccc1)C(=O)NC1CC1 (stereo unspecified)	u	n	n	n	n	n
COc1cc(/C=C/C(=O)c2ccc(F)cc2)cc(OC)c1OC	n	18µM	u	23µM	18µM	u
COc1ccc(-c2cn3nc(SCC(=O)NC4CCCCC4)ccc3n2)cc1	n	n	3.66µM	n	8.2µM	n
SMILES	KB-3-1 tox	HT1080 IDH1KD tx	MCF10A rerep	HT1080NT lethal	SW480 rerep	KB-V1 MDR tox
CC1=C(C(=O)Nc2ccccc2)C(C(C)C)n2nc(SCc3ccccc3C)nc2N1 (stereo unspecified)	n	x	x	x	x	n
COc1cc(C(=O)Nc2ccc(Oc3ncnc4sc(-c5ccccc5)cc34)cc2)cc(OC)c1OC	n	u	n	n	n	u
N#CC(=C1C=CC(=NO)C(Cl)=C1)c1ccccc1	6.5µM	5.8µM	x	7.3µM	x	u
COc1ccc(-c2cc(CNC(=O)CN(C)Cc3ccccc3)on2)cc1	n	n	n	n	n	2.59µM
Cc1cccc(NC2=C(Cl)C(=O)OC2OC(=O)c2ccco2)c1 (stereo unspecified)	n	n	u	u	4.6µM	n
Cc1c(NC(=O)/C=C/c2cn(-c3ccccc3)nc2-c2ccc(F)cc2)c(=O)n(-c2ccccc2)n1C	u	n	18µM	n	n	n
CN(C)/N=C/C=C1\CCC/C(=C\c2ccc(F)c(F)c2)C1=O	u	n	14.1µM	n	u	u
CCOc1ccc(-c2nc(N)ncc2-c2ccc(Cl)cc2)c(O)c1	n	n	u	u	n	n
Cc1ccc(Nc2nc3ccccc3n3nnnc23)cc1	n	n	u	n	n	n
O=C(Nc1ccc(F)cc1)Nc1nnc(Cc2ccccc2F)s1	n	n	n	n	n	18.4µM
Cc1ccc(S(=O)(=O)c2cc3c(=O)n4ccccc4nc3n(CCc3ccccc3)c2=N)cc1	n	n	u	n	u	n
COc1ccc(NC(=O)C(NC(=O)Cc2cccs2)c2ccc(C)cc2)cc1 (stereo unspecified)	n	n	u	n	n	n
Cc1ccccc1OCc1nc(-c2ccc(NC(=O)c3ccc4c(c3)OCO4)cc2)no1	n	20.6µM	20.6µM	20.6µM	u	u
O=C(COC(=O)/C(=C/c1cccs1)c1cccs1)NC(c1ccccc1)c1ccccc1	n	n	n	n	n	8.2µM
O=C1OC(Sc2ccccc2)(c2ccccc2)c2ccccc21 (stereo unspecified)	n	n	u	n	u	n
COc1cc2c3nnc(-c4ccc(F)cc4)c-3cn(Cc3ccc(C)cc3)c2cc1OC	u	n	u	n	n	n
COc1cccc(C=O)c1OCCCOc1cccc2cccnc12	n	u	u	u	u	u
COc1ccc2c3c(cccc13)C(=O)N(O)C2=O	u	21µM	u	u	u	u
CC(Sc1nn(-c2ccc(F)cc2)c(=S)s1)C(=O)c1c(N)n(C)c(=O)n(C)c1=O (stereo unspecified)	u	n	n	n	n	6.5µM
CCc1cc(C(=O)Nc2c(C)nn(Cc3ccccc3Cl)c2C)no1	n	x	x	x	x	n
O=[N+]([O-])c1cc(/C=N/n2cnnc2)ccc1N1CCCC1	n	n	n	n	n	2.6µM
CCOC(=O)c1c(NC(=O)C(C)Sc2cn(CCNC(=O)c3ccc(OC)cc3)c3ccccc23)sc2c1CCC2 (stereo unspecified)	n	x	x	x	x	n
COc1ccc(C(=O)Nc2ccccc2C(=O)Nc2cc(C)ccn2)cc1	u	u	u	u	n	u
